RE007 growth inh – less growth of the S. pombe RE007 Vpr strain; S. pombe RE007 Vpr strain, BacTiter-Glo ATP luminescence, 24 h; Potency, µM (doses to about 92.2 µM), for inactives: at the top dose activity change, negative = less growth, hits mostly inhibitors; 360,000 tested, 0.21% active; AID 651644; active = well fitted falling curve with a large enough effect; inconclusive = small, poorly fitted or top-dose-only effect; inactive = no such curve, though single readings can be large or run the other way; note: % is set by controls: 0 for no effect and ±100 for the full control effect; nearly all actives have a fitted effect of over 50% in size
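Fission yeast strain RE007, carrying one chromosomally integrated HIV-1 vpr copy, was seeded at OD 0.01 in PMG+AL medium with 23 nL pinned compound. After 24 h at 30 °C and 99% humidity, viability was read by BacTiter-Glo luminescence.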
AmpC no deterg – inhibitors of E. coli AmpC beta-lactamase without detergent. 330,000 tested, 0.52% active. Potency, µM (series often up to 57.1 µM), without a hit: at the highest dose activity change, negative = inhibition, usual class: inhibitors. AmpC nitrocefin hydrolysis, absorbance 480 nm, 0.0001% Triton. AID 485341;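 note: plate controls were no compound for no effect and no enzyme for full effect; nearly all actives have a fitted effect of over 20% in size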
Target sequence (P00811 whole entry, looked up): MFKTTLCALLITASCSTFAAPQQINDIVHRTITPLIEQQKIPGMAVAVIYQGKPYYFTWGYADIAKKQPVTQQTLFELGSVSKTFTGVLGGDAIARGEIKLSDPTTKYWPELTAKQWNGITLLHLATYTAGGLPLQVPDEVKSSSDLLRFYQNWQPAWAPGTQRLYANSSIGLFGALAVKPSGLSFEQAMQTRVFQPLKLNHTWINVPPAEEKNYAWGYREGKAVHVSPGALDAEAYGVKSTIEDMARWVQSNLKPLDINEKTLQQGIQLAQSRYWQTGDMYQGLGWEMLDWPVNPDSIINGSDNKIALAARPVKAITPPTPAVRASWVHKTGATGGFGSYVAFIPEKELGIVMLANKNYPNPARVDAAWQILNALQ
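AmpC (5.3 nM in the dispensed reagent) in 20 mM phosphate pH 7.0 with 0.01% (detergent screen) or 0.0001% Triton X-100 was preincubated with compounds for 15 min at room temperature. Nitrocefin was then added from an 800 uM solution, and hydrolysis was followed at 480 nm.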
TbPYK inhibitor – T. brucei pyruvate kinase inhibition; TbPYK enzyme, Kinase-Glo Plus ATP luminescence, 45 min; Potency, µM (doses to about 76.8 µM), for inactives: at the top dose activity, negative = inhibition, hits mostly inhibitors; 410,000 tested, 0.12% active; AID 624173; note: % is set by controls: 0 for no effect and ±100 for the full control effect; nearly all actives have a fitted effect of over 50% in size
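Activity of T. brucei pyruvate kinase was followed by Kinase-Glo Plus luminescence after the enzyme reacted 45 min at room temperature with 130 uM ADP (final) and substrate. Test compounds were added before ADP at multiple concentrations.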
AmpC inh detg – inhibitors of E. coli AmpC beta-lactamase with detergent; P00811; AmpC hydrolysis of nitrocefin, absorbance 480 nm, 0.01% Triton; Potency, µM (series often up to 114 µM), for the others: top-dose activity change, negative = inhibition, usual class: inhibitors; 370,000 tested, 0.041% active;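 note: 0% = no-compound wells and -100% = no-enzyme wells; nearly all actives have a fitted effect of over 25% in size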
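AmpC (5.3 nM in the dispensed reagent) in 20 mM phosphate pH 7.0 with 0.01% (detergent screen) or 0.0001% Triton X-100 was preincubated with compounds for 15 min at room temperature. Nitrocefin was then added from an 800 uM solution, and hydrolysis was followed at 480 nm.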
Sm TGR inh – blocks Schistosoma mansoni thioredoxin glutathione reductase. Potency, µM (series often up to 114 µM), without a hit: at the highest dose activity change, negative = inhibition, usual class: inhibitors. 360,000 tested, 3% active. AID 485364. Q962Y6. purified TGR, DTNB reduction, TNB absorbance 405 nm; note: % is set by controls: 0 for no effect and ±100 for the full control effect; nearly all actives have a fitted effect of over 60% in size
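Kinetic colorimetric format: TGR-catalysed, NADPH-driven DTNB reduction monitored via TNB absorbance. Enzyme dispensed at 20 nM; compound exposure 15 min at room temperature before reaction start.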
SARS PLP yeast – blocks SARS-CoV papain-like protease in a yeast assay; Potency, µM (top dose mostly 32.9 µM), for the others: top-dose activity, positive = growth rescue, hits mostly activators; 330,000 tested, 0.19% active; S. cerevisiae expressing SARS-CoV PLpro, growth rescue; calls by dose curve; note: 0% is about no effect; nearly all actives have a fitted effect of over 55% in size
* hit, by the source's call; ? = inconclusive; nt = no result shown. In the library only some 3.3% were active in any assay of this set; here they are far more common. Unless noted, calls come from the whole dose curve; as a rule, active = well fitted curve in the direction sought with a large enough effect; inconclusive = small, poorly fitted or top-dose-only effect, or another doubt; inactive = no such curve, though single readings can be large; an effect the other way counts as inactive or inconclusive. Potency is the fitted concentration of half-maximal effect.

SMILES	RE007 growth inh	AmpC no deterg	TbPYK inhibitor	AmpC inh detg	Sm TGR inh	SARS PLP yeast
COc1ccc(OCC(=O)Nn2c(-c3ccc(C)cc3)nc3ccccc3c2=O)cc1	-11%	-14%	-7%	0%	2%	22%
Cc1ccc(-c2n[nH]c(=S)n2/N=C/c2cccn2C)cc1	4%	-37%	5µM*	-1%	11%	7%
O=C(O)c1ccccc1SCCS(=O)(=O)c1ccc(Cl)cc1Cl	-14%	-20%	2%	3%	45µM*	-2%
O=C(CSCc1ccc(Cl)cc1)NCCSCc1ccco1	-6%	-31%	-2%	-7%	28µM*	-7%
CCOC(=O)c1c(Nc2ccc(OCC)cc2)nnc(-c2ccccc2)c1-c1ccccc1	nt	nt	-1%	-8%	1%	nt
Cc1ccc(C)c(CN2C(=O)CSc3ccc(C(=O)NCCc4ccc(Cl)cc4)cc32)c1	nt	nt	-3%	-1%	-2%	nt
Cc1c(CN(C)C(=O)c2cc(-c3ccccc3)nc3ccc(Br)cc23)cnn1C	nt	nt	-9%	-4%	2%	nt
Cc1oc2ncn(C)c(=O)c2c1C(=O)NCCCN(Cc1ccccc1)C(C)C	nt	nt	1%	11%	10%	nt
O=C(Nc1cccc(-c2cccc(F)c2)c1)C1CCN(Cc2ccco2)CC1	-15%	39%	-5%	-4%	0%	-6%
N#Cc1c(SCC(=O)Nc2nc3ccccc3s2)sc2c(O)cc(=O)[nH]c12	-9%	-49%	-17%	6%	-36%	5%
Cc1cc(Cl)cc(Cl)c1OCC(=O)NCc1ccco1	0%	2%	-1%	-13%	40µM*	-10%
CCCOc1ccc(N2C(=O)CC(NCc3cccnc3)C2=O)cc1 (stereo not given)	-16%	-2%	6%	-3%	0%	-5%
CC1CN(C(=O)CCC(=O)NCc2cccs2)c2cc(Cl)ccc2O1 (stereo not given)	nt	nt	5%	7%	4%	nt
O=C(N/N=C/c1ccccc1)NC1CCCCC1	1%	-10%	3%	?	-10%	-18%
NC(=S)NNc1cc(Cl)cc(Cl)c1	8.9µM*	-29%	1%	-11%	?	-44%
CCCN(CCC)C(=O)CC(c1ccccc1)c1ccco1 (stereo not given)	5%	52%	-4%	-13%	14µM*	-3%
COC(=O)COc1ccc2c(c1)O/C(=C\c1ccco1)C2=O	-12%	-23%	-9%	-13%	18µM*	-7%
COc1ccc(OC)c(NC(=O)C(Cc2ccccc2)NS(=O)(=O)c2ccc3c(c2)CCC(=O)N3)c1 (stereo not given)	nt	nt	0%	11%	11%	nt
CCOC(=O)c1cccnc1SC(CC)C(=O)NCc1ccco1 (stereo not given)	2%	-12%	-6%	2%	-17%	0%
CCCCCCCCCCCCCCCCCC(=O)OCCO	nt	nt	1%	nt	nt	nt
COc1ccc(-n2nc3c(N4CCCC(C(=O)NCc5ccc(C)cc5)C4)nnc(C)c3c2C)cc1 (stereo not given)	nt	nt	1%	1%	-28%	nt
COC(=O)c1cc(NC(=O)c2cccc(C(F)(F)F)c2)c(=O)oc1C/C=N/OCc1cccc(Cl)c1Cl	-6%	7.9µM*	-7%	-8%	2%	-5%
COc1ccc(C(=O)NC2CCN(CC(=O)Nc3c(C)cccc3C)CC2)cc1OC	4%	-1%	-6%	-4%	100µM*	2%
Cc1ccccc1NC(=O)CCC(=O)OCC(=O)c1cccc([N+](=O)[O-])c1	3%	-15%	2%	-2%	nt	-1%
O=C(Cn1cc(C(=O)COc2ccccc2)c2ccccc21)NCc1ccco1	-1%	-20%	-6%	?	40µM*	2%
SMILES	RE007 growth inh	AmpC no deterg	TbPYK inhibitor	AmpC inh detg	Sm TGR inh	SARS PLP yeast
O=C(c1ccncc1)c1ccc(N2CCN(C3CC(=O)N(Cc4cccs4)C3=O)CC2)cc1 (stereo not given)	-7%	131%	-7%	-2%	?	-5%
Cn1cccc1/C=C1\CCc2ccccc2C1=O	35µM*	-25%	?	?	5%	-19%
COc1cc(OC)cc(-c2nnc(NC(=O)CCS(=O)(=O)c3ccccc3)o2)c1	6%	-34%	0%	-12%	32µM*	0%
O=C(O)c1cccc(N2C(=O)/C(=C/c3ccc([N+](=O)[O-])cc3)C=C2c2ccccc2)c1	23%	-26%	-17%	-10%	25µM*	1%
Cc1c(C(=O)N/N=C/c2ccc(-c3ccccc3[N+](=O)[O-])o2)sc(N)c1C#N	-9%	-36%	10%	-2%	-13%	1%
Cc1nc(SC2CC(=O)N(c3ccccc3)C2=O)nc2c1CCCC2 (stereo not given)	-11%	-7%	-4%	-4%	-23%	1%
COc1ccc(C)cc1NC(=O)c1sc2nc(-c3ccc(F)cc3)cn2c1C	nt	nt	0%	14%	-15%	nt
O=C(O)Cc1sc(Nc2ccccc2)nc1-c1ccc(Cl)cc1	-2%	-40%	-17%	0%	45µM*	-2%
COC(=O)c1cccc(Nc2c(-c3ccc(SC)cc3)nc3nc[nH]n23)c1	nt	nt	1%	4%	0%	nt
CC[C@]1(O)C[C@H]2CN(CCC3=c4ccccc4=N[C]3[C@@](C(=O)OC)(c3cc4c(cc3OC)N(C)[C@H]3[C@@](O)(C(N)=O)[C@H](O)[C@]5(CC)C=CCN6CC[C@]43[C@@H]65)C2)C1	nt	nt	-7%	nt	nt	nt
O=C(Nc1ccc(F)c(Cl)c1)C1CCCN(c2ncnc3onc(-c4ccc(F)cc4)c23)C1 (stereo not given)	nt	nt	6%	-7%	50µM*	nt
O=C1CC(N2CCC(O)CC2)C(=O)N1c1ccc(Br)cc1 (stereo not given)	?	1%	-6%	-12%	56µM*	-17%
COc1ccc(-c2nc(S(=O)(=O)c3ccccc3)c(N3CCC(C)CC3)o2)cc1	nt	nt	2%	20%	3%	nt
Cc1ccc(Nc2nc(-c3ccccc3)c(CC(=O)O)s2)cc1	?	?	2%	?	-35%	-2%
CCOC(=O)c1ccc2c(c1)[C@@H]1C=CC[C@@H]1[C@H](c1cccc(OC)c1OC)N2	nt	nt	-19%	-1%	0%	nt
COc1ccc(N(CC(=O)NCc2ccco2)S(C)(=O)=O)cc1Cl	4%	-11%	5%	-15%	79µM*	-7%
NC(=O)CC(c1ccccc1)c1ccco1 (stereo not given)	-12%	-12%	-2%	-2%	-9%	-15%

Screening data from PubChem.
